ELG1 DNA repair: inhibitors of ELG1-dependent DNA repair in HEK293T cells | HEK293T ELG1-luciferase reporter, luminescence, 16 h; DNA damage induced by 5-fluorouridine | Potency, µM (series often up to 46.1 µM), usual class: inhibitors | 330,000 tested, 2.3% active | AID 504467; further: nearly all actives have a fitted effect of over 55% in size
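Luminescence from the luciferase reporter, measured 30 min after ONE-Glo reagent at room temperature, was the read-out. Beforehand, 2,000 cells per well were exposed for 16 hr at 37 °C to 5-fluorouridine together with compound or vehicle.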
ELG1 genotox: induces genotoxicity in HEK293T cells with luciferase-tagged ELG1; HEK293T ELG1-luciferase reporter, luminescence, 16 h; Potency, µM (highest dose often 46 µM), actives largely listed as activators; 330,000 tested, 1.3% active; AID 504466; further: nearly all actives have a fitted effect of over 60% in size
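16 hr compound incubation (37 °C, 5% CO2) of HEK293T cells carrying luciferase-tagged ELG1; luciferase then measured by ONE-Glo luminescence after 30 min at RT.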
FLuc counter: firefly luciferase modulation, counter-screen for miR-21 project | P08659 | purified FLuc, Km substrates, luminescence inhibition | Potency, µM (titrated, usually from 57.5 µM), hits mostly inhibitors | 360,000 tested, 6.9% active | AID 588342; further: nearly all actives have a fitted effect of over 55% in size
Target sequence (P08659 whole entry, looked up): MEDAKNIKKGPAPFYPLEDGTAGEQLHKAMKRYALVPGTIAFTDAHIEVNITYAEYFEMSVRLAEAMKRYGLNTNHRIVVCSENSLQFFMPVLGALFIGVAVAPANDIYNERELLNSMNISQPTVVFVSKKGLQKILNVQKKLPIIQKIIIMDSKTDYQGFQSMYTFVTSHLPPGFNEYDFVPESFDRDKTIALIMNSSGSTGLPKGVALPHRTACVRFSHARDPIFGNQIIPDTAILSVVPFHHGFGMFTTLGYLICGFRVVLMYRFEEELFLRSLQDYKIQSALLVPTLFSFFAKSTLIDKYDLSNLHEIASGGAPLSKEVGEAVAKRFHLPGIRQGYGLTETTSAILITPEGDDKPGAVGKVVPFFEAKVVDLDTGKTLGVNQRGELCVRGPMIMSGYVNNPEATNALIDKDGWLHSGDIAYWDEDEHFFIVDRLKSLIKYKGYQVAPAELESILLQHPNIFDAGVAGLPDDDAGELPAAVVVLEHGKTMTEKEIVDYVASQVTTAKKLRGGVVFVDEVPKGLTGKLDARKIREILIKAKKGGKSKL
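Purified P. pyralis luciferase (10nM final) with 10uM D-luciferin and 10uM ATP (Km levels) in 50mM Tris acetate pH 7.5, 10mM Mg acetate, 0.01% Tween-20, 0.05% BSA; qHTS 6-point titration, ~60 µM downward; luminescence read.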
Rab9 promoter act: activators of Rab9 promoter; 320,000 tested, 2.8% active; Huh7 Rab9 promoter-luciferase reporter, luminescence, 24 h; AID 485297; Potency, µM (series often up to 9.22 µM), usual class: activators; further: nearly all actives have a fitted effect of over 60% in size
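Huh7 cells stably carrying a Rab9 promoter-luciferase reporter, 1500 cells per well in OP-MEM I with 10% FBS, treated with compound 24 hours at 37C. Luciferase activity read by luminescence after 10 minutes with Amplite reagent.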
SMN2 splice enh: enhancers of SMN2 splice variant expression; Potency, µM (doses to about 46.1 µM), usual class: activators; 210,000 tested, 2.8% active; HEK293 SMN2-luciferase splicing reporter, luminescence, 30-36 h; further: nearly all actives have a fitted effect of over 55% in size
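HEK293 cells carry an SMN2 minigene-luciferase reporter in which exon 7 inclusion puts luciferase in frame. Cells were seeded at 2000 cells/well, attached for 10-12 hours, then exposed to compounds for 30-36 hours at 37C before ONE-Glo luminescence.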
NPC1 prom act: NPC1 promoter activation. Huh7 NPC1 promoter luciferase reporter, 24 h. Potency, µM (series often up to 9.22 µM), actives largely listed as activators. 320,000 tested, 2.4% active. AID 485313; further: nearly all actives have a fitted effect of over 60% in size
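Luciferase expression driven by the NPC1 promoter was measured in stably transfected Huh7 cells after a 24 h compound incubation, using a luciferase reagent and a luminescence read.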
Large screens that a line does not name were inactive. Shown are actives, neighbours in structure and some others; about 9.4% of the full set was active somewhere. The call rests on the fitted dose curve; in most records, active means well fitted curve in the direction sought with a large enough effect; inconclusive means small, poorly fitted or top-dose-only effect, or another doubt; inactive means no such curve, though single readings can be large; an effect the other way counts as inactive or inconclusive.

N#Cc1nc(-c2cccc3ccccc23)oc1NCC1CCCO1 (stereo not given)	ELG1 genotox inconclusive, FLuc counter 12µM (no result: SMN2 splice enh)
CCC(=O)Nc1cc2nn(-c3ccc(OC)cc3)nc2cc1C	ELG1 DNA repair inconclusive, ELG1 genotox 0.41µM, FLuc counter 0.3µM, Rab9 promoter act inconclusive, NPC1 prom act 0.1µM
COc1ccc2c(c1)CCc1c(C(=O)Nc3c(C)nn(Cc4ccc(C)cc4)c3C)noc1-2	none (no result: ELG1 DNA repair, ELG1 genotox, Rab9 promoter act, NPC1 prom act)
COc1ccc(/C=N/Nc2nc(-c3cccnc3)nc3ccccc23)c(OC)c1	ELG1 DNA repair inconclusive, FLuc counter 2.4µM (no result: SMN2 splice enh)
COCCCNC(=O)c1sc2ncnc(N3CCc4ccccc4C3)c2c1C	ELG1 DNA repair 8.2µM (no result: SMN2 splice enh)
Cc1ccc2c(c1)-c1ncc(C(=O)c3ccccc3O)cc1CO2	FLuc counter inconclusive (no result: ELG1 DNA repair, ELG1 genotox, Rab9 promoter act, NPC1 prom act)
CCCCCC(=O)Nc1ccc(C2C(=O)c3ccccc3C2=O)cc1	ELG1 DNA repair inconclusive, ELG1 genotox inconclusive, FLuc counter 2.7µM, Rab9 promoter act 2.2µM, NPC1 prom act 2.8µM (no result: SMN2 splice enh)
COc1cccc(NC(=O)CSc2nc3ccccc3c(=O)n2C)c1	ELG1 DNA repair 9.2µM (no result: SMN2 splice enh)
CCCC(=O)Nc1ccc2c(c1)nc(CCNC(=O)c1ccccc1)n2C	none
COc1cccc(NC(=O)N2CCCCCC2)c1	ELG1 genotox inconclusive, FLuc counter inconclusive, Rab9 promoter act inconclusive, NPC1 prom act inconclusive (no result: SMN2 splice enh)
Cc1ccc(C)c(N2CCN(S(=O)(=O)c3ccc(F)c(C(=O)Nc4ccc(Cl)cc4Cl)c3)CC2)c1	none (no result: ELG1 DNA repair, ELG1 genotox, Rab9 promoter act, SMN2 splice enh, NPC1 prom act)
CCC(=O)NCCc1nc2cc(NC(=O)c3ccc(OC)cc3)ccc2n1C	ELG1 DNA repair inconclusive, ELG1 genotox 8.91µM, FLuc counter 16.9µM, Rab9 promoter act inconclusive, SMN2 splice enh 12.6µM, NPC1 prom act inconclusive
O=S(=O)(O)CCCc1cccc2ccccc12	none (no result: ELG1 DNA repair, ELG1 genotox, FLuc counter, Rab9 promoter act, NPC1 prom act)
Cc1ccc(C)c(N2CCN(C(=O)c3cc4c(=O)n(Cc5ccccc5)ccc4nc3C)CC2)c1	none (no result: ELG1 DNA repair, ELG1 genotox, Rab9 promoter act, SMN2 splice enh, NPC1 prom act)
O=C(COC(=O)CCC(=O)c1ccc2c(c1)OCCO2)NCc1ccc2c(c1)OCO2	FLuc counter 11µM
COc1cccc(Nc2ncnc3nc[nH]c23)c1	FLuc counter 19µM, Rab9 promoter act inconclusive, SMN2 splice enh 13µM, NPC1 prom act inconclusive
COc1ccc(NC(=O)c2cc3c(=O)n(Cc4cccs4)ccc3nc2C)c(OC)c1	none (no result: ELG1 DNA repair, ELG1 genotox, Rab9 promoter act, SMN2 splice enh, NPC1 prom act)
O=C(Nc1ccc(NC(=O)c2ccc(Cl)cc2Cl)cc1)c1cccs1	none (no result: SMN2 splice enh)
CCn1cc(CNCc2cn(C)nc2-c2ccc(C3CCCCC3)cc2)cn1	FLuc counter 15.1µM (no result: SMN2 splice enh)
O=C1NC(=S)N/C1=C/c1ccc2ccccc2c1	none (no result: SMN2 splice enh)
COc1cc(/C=N/N(C)c2ccccc2)ccc1O	ELG1 DNA repair inconclusive, ELG1 genotox 4.61µM, FLuc counter 2.39µM, Rab9 promoter act inconclusive, SMN2 splice enh inconclusive, NPC1 prom act inconclusive
CCOc1ccc2nc(NC(=O)C3CCCO3)sc2c1 (stereo not given)	none (no result: SMN2 splice enh)
Cc1ccc(OCC(=O)OCc2cc(=O)n3nc(-c4cccs4)sc3n2)cc1C	none (no result: ELG1 DNA repair, ELG1 genotox, Rab9 promoter act, SMN2 splice enh, NPC1 prom act)
COc1ccc(CCn2c(-c3ccco3)nc3ccccc3c2=O)cc1OC	ELG1 DNA repair 10µM
O=C(Nc1ccc(Cl)cc1)C1CCN(c2nc3ccccc3n3cccc23)CC1	none (no result: ELG1 DNA repair, ELG1 genotox, Rab9 promoter act, SMN2 splice enh, NPC1 prom act)
CC(C)[C@@H](C)/C=C\[C@@H](C)[C@@H]1CC[C@H]2C3=CC=C4C[C@@H](O)CC[C@]4(C)[C@H]3CC[C@]21C	none (no result: ELG1 DNA repair, ELG1 genotox, FLuc counter, Rab9 promoter act, NPC1 prom act)
COc1ccc(N2CCN(Cc3nc4c(c(=O)[nH]c(=O)n4C)n3Cc3ccccc3)CC2)cc1	none (no result: ELG1 DNA repair, ELG1 genotox, Rab9 promoter act, NPC1 prom act)
CCN1CCN(C(=O)c2sc3ncnc(N4CCc5ccccc5C4)c3c2C)CC1	ELG1 DNA repair inconclusive
Cc1cccc2nc(=S)n(C(=O)c3ccco3)n12	ELG1 DNA repair inconclusive, ELG1 genotox inconclusive, FLuc counter 1.1µM, Rab9 promoter act 1.3µM, NPC1 prom act inconclusive
O=C(Nc1nn(Cc2ccc(Cl)cc2)cc1Br)c1ccc(COc2ccccc2Cl)o1	ELG1 DNA repair 18µM
CC(C)(C)C1CCc2c(sc(NC(=O)c3cc4ccccc4c(=O)o3)c2C(N)=O)C1 (stereo not given)	none (no result: ELG1 DNA repair, ELG1 genotox, Rab9 promoter act, NPC1 prom act)
Cc1nc(N2CCCCC2)c2sc(=S)n(C)c2n1	ELG1 genotox 21µM
CC(O)CNc1nc2c(c(=O)n(C)c(=O)n2C)n1C/C=C/c1ccccc1 (stereo not given)	ELG1 DNA repair 23.1µM

Source: PubChem BioAssay
